TMEM16A act = activators or potentiators of mouse TMEM16A chloride channel; 340,000 compounds, 0.3% hits; HEK293 TMEM16A/YFP-H148Q/I152L, iodide quench fluorescence; active compounds read low; B-score at 10 µM;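 active means fluorescence-ratio B-score plate-corrected deviation score at least 3 library SD below zero, with starting fluorescence score within 5 deviations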;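 further: channel opened by trigger with iodide after compound preincubation; score built on the fluorescence ratio of max minus min over baseline; more negative score means more quench and so TMEM16A activation or potentiation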
PKA-R1A act = activators of PKA-R1A complex. P00514+P68181. PKA-R1A dissociation, Cy5-IP20 fluorescence polarization; scaled: DMSO 0%, 113 µM cGMP 100%. activation, % at 11.4 µM. 340,000 compounds, 0.083% hits. AID 504707;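 active means percent activation above the mean of all tested compounds plus 3 SD, cut at about 19% in these data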;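 further: higher means more PKAc released from R1A so a rise in polarization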
CHT allo act = allosteric activators of human choline transporter CHT; B-score at 10 µM; CHT-expressing cells, membrane potential dye, choline EC20; active compounds read high; LV-AA mutant CHT in HEK293 cells; AID 488977; Q9GZV3; 310,000 compounds, 0.49% hits;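 active means initial fluorescence not abnormally high and integrated response B-score, plate-corrected, over 3 SD above library mean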
PKA-R2B activ = PKA-R2B complex activation | 340,000 compounds, 0.079% hits | P22694+P31323 | activation, % at 11.4 µM | PKA-R2B holoenzyme dissociation, Cy5-IP20 fluorescence polarization; R2B truncated from residue 108, S112A mutant; 0% DMSO only, 100% 113 µM cGMP | AID 504700;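 active means activation above a cutoff set at the mean over all compounds plus 3 SD, cut at about 18% in these data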;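 further: higher means more holoenzyme dissociation and a rise in polarization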
Target sequence (P31323 whole entry, looked up, other chains not shown, the tested form may be a part): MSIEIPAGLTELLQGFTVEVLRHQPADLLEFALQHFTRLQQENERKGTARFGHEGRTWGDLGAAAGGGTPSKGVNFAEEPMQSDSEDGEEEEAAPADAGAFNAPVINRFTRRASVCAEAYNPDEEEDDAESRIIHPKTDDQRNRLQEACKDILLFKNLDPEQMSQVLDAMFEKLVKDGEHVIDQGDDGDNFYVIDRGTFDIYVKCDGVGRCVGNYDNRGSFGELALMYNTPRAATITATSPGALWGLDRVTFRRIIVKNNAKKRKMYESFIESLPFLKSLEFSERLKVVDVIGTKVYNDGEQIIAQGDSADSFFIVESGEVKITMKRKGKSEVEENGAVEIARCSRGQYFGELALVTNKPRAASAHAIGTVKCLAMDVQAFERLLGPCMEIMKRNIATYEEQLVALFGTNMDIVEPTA
TMEM16A inh = inhibitors of mouse TMEM16A calcium-activated chloride channel | Q8BHY3 | HEK293 TMEM16A/YFP iodide influx fluorescence, ionomycin | normalized B-score (activity score, 25-100; higher = stronger inhibition) at 10 µM | 310,000 compounds, 1.2% hits | AID 588511;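 active means ratio plate-corrected score three or more library SD toward inhibition, starting fluorescence score within five deviations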;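 further: score derived from kinetic fluorescence span divided by baseline fluorescence per well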
CHT inh = inhibits the human high affinity choline transporter; AID 488975; CHT-expressing cells, membrane potential dye, choline response; active compounds read low; B-score at 10 µM; 310,000 compounds, 0.86% hits;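 active means B-score over 3 SD under the library average, and starting fluorescence ratio not unusually high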;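 further: choline stimulus applied at its EC90 after an EC20 pre-addition; B-score computed on integrated fluorescence ratio after choline addition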
R2B FP artifact = counter-screen for PKA-R2B activators: fluorescence polarization artifacts. shares compounds with PKA-R2B activ. FP artifact counterscreen. activation, % at 11.4 µM. 270 compounds, 6% hits; in the data active means activation above about 20%;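 further: Cy5 labelled IP20 peptide probe with compound but no PKA protein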
PKA-R2B act conf = PKA-R2B complex activation, confirmation. shares compounds with PKA-R2B activ. activation, % at 11.4 µM. AID 504797. 270 compounds, 9% hits. fluorescence polarization; in the data active means activation above about 19%
Target sequence (P31323 whole entry, looked up): as the sequence (P31323 whole entry, looked up, other chains not shown, the tested form may be a part) above
The depositor's hits bear a star. Only some compounds are listed: those with a hit (about 2.5% of all), similar ones and a draw of the others.

`Cc1ccc(C(=O)NCc2nc3ccccc3[nH]2)o1` gave TMEM16A act inactive, PKA-R1A act -1, CHT allo act inactive, PKA-R2B activ -4, TMEM16A inh inactive and CHT inh inactive.
Cc1cccc(C)c1NC(=O)C(NC=O)c1ccc(N(C)C)cc1 (configuration not stated) was read as TMEM16A act inactive, PKA-R1A act 9, CHT allo act inactive, PKA-R2B activ 20*, TMEM16A inh inactive, CHT inh inactive, R2B FP artifact -4 and PKA-R2B act conf -1.
COc1cccc(CC(NC(C)=O)C(=O)NC2CCN(C(=O)c3ccncc3)CC2)c1OC (configuration not stated) was read as TMEM16A act inactive, PKA-R1A act -5, PKA-R2B activ 19*, R2B FP artifact 6 and PKA-R2B act conf 2.
Screening CC(C)CCN(C(=O)c1cn2ccccc2n1)c1c(N)n(Cc2ccccc2)c(=O)[nH]c1=O returned TMEM16A act inactive, PKA-R1A act -2 and PKA-R2B activ -5.
For Clc1cccc(N/N=C/c2ccc(N3CCOCC3)s2)c1 the results were TMEM16A act inactive, PKA-R1A act 7, CHT allo act inactive, PKA-R2B activ 21*, TMEM16A inh inactive, CHT inh inactive, R2B FP artifact 6 and PKA-R2B act conf -1.
Screening COc1ccc(CCN(Cc2nc3ccccc3c(=O)[nH]2)C(=O)C2CC2)cc1 returned TMEM16A act inactive, PKA-R1A act 3, CHT allo act inactive, PKA-R2B activ 19*, TMEM16A inh inactive, CHT inh inactive, R2B FP artifact 4 and PKA-R2B act conf 1.
CCN1CCCC1CN(Cc1cc2cc(C)ccc2[nH]c1=O)C(=O)Nc1ccccc1OC (configuration not stated) was read as TMEM16A act inactive, PKA-R1A act 0, CHT allo act inactive, PKA-R2B activ 19*, TMEM16A inh inactive, CHT inh inactive, R2B FP artifact 1 and PKA-R2B act conf 2.
`COc1cc(OC)c(-c2nnc(-c3ccc(OC)c(OC)c3OC)o2)cc1OC` gave TMEM16A act inactive, PKA-R1A act 0, CHT allo act inactive, PKA-R2B activ -3, TMEM16A inh inactive and CHT inh inactive.
Screening O=C(CSc1nnc(Cc2ccccc2)o1)c1cc(F)ccc1F returned TMEM16A act inactive, PKA-R1A act 0, CHT allo act inactive, PKA-R2B activ -6, TMEM16A inh inactive and CHT inh inactive.
Screening Nc1nnc(Cc2cccc(Br)c2)s1 returned TMEM16A act inactive, PKA-R1A act 7, CHT allo act inactive, PKA-R2B activ 20*, TMEM16A inh inactive, CHT inh inactive, R2B FP artifact 1 and PKA-R2B act conf -4.
For COc1cc2cc(CN(Cc3ccc4c(c3)OCO4)C(=O)c3ccco3)c(=O)[nH]c2cc1OC the results were TMEM16A act inactive, PKA-R1A act -3, CHT allo act inactive, PKA-R2B activ 21*, TMEM16A inh inactive, CHT inh inactive, R2B FP artifact 5 and PKA-R2B act conf 2.
Screening O=C1Nc2ccccc2C1C(C[N+](=O)[O-])c1ccccc1 (configuration not stated) returned TMEM16A act inactive, PKA-R1A act 3, CHT allo act inactive, PKA-R2B activ 0, TMEM16A inh inactive and CHT inh inactive.
`Cc1cccc(NC(=O)C2CCN(S(=O)(=O)c3c(C)nn(C)c3C)CC2)n1` gave TMEM16A act inactive, PKA-R1A act -2, CHT allo act inactive, PKA-R2B activ 6, TMEM16A inh inactive and CHT inh inactive.
`CCOC(=O)c1sc(NC(=O)CC)c(C#N)c1C` gave TMEM16A act inactive, PKA-R1A act -10, CHT allo act inactive, PKA-R2B activ -4, TMEM16A inh inactive and CHT inh inactive.
CCC[C@@H]1Cc2ccccc2N1C(C)=O was read as TMEM16A act inactive, PKA-R1A act -5, PKA-R2B activ 20*, R2B FP artifact -2 and PKA-R2B act conf -3.
For O=c1c2ccccc2nnn1Cc1ccccc1Cl the results were TMEM16A act inactive, PKA-R1A act -7, CHT allo act inactive, PKA-R2B activ -3, TMEM16A inh inactive and CHT inh inactive.
CC(C)Nc1oc(Cc2cccc3ccccc23)nc1C#N was read as TMEM16A act inactive, PKA-R1A act -5, CHT allo act inactive, PKA-R2B activ 5, TMEM16A inh inactive and CHT inh inactive.
`N#Cc1nc(-c2cccs2)oc1NCC1CCCO1` (configuration not stated) gave TMEM16A act inactive, PKA-R1A act 3, CHT allo act inactive, PKA-R2B activ 19*, TMEM16A inh inactive, CHT inh inactive, R2B FP artifact 1 and PKA-R2B act conf 1.
`Cc1cccc(CC2CC(=O)N(c3ccc(C)cc3Br)C2=O)c1` (configuration not stated) gave TMEM16A act inactive, PKA-R1A act 0, CHT allo act inactive, PKA-R2B activ -1, TMEM16A inh inactive and CHT inh inactive.
Screening CC(C)CNC(=O)[C@@H]1CSC2c3ccccc3C(=O)N21 (some centres not stated) returned TMEM16A act inactive, PKA-R1A act -3, CHT allo act inactive, PKA-R2B activ 5, TMEM16A inh inactive and CHT inh inactive.
Cc1nn(C(=O)N(C)C)c(C)c1CN1C(=O)c2ccccc2C1=O was read as TMEM16A act inactive, PKA-R1A act -5, CHT allo act inactive, PKA-R2B activ -1, TMEM16A inh inactive and CHT inh inactive.
For CC(C)(C)c1ccc(C(=O)Nc2ccc(Cl)cc2)cc1 the results were TMEM16A act inactive, PKA-R1A act -12, CHT allo act inactive, PKA-R2B activ -14, TMEM16A inh inactive and CHT inh inactive.
For Cc1cccc(NC(=O)c2ccc3c(c2)C(=O)N(c2ccccc2C)C3=O)n1 the results were TMEM16A act inactive, PKA-R1A act 0, CHT allo act inactive, PKA-R2B activ -8, TMEM16A inh inactive and CHT inh inactive.
